# Test results published in PubChem BioAssay (Tox21).
# “And” between values parts separate entries of the source, which are not always exact repeats. Equal entries are not always repeated. Records with an inconclusive call do not appear. Where a call stands in place of a potency, no number is given. Where a structure was tested more than once in an assay, its records may differ in their call. The source made the active and inactive calls. Unless noted, calls follow the shape of the dose curve; as a rule, active = well fitted curve in the direction sought with a large enough effect in the repeat runs; inconclusive = weak or mixed curves; inactive = no such curve, though single readings can be large; an effect the other way counts as inactive or inconclusive.
# How the values were obtained:
# [1] = qHTS assay to identify aromatase inhibitors - cell viability counter screen (AID 743084);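 also: cells stimulated with testosterone during compound exposure; nearly all actives have a fitted effect of over 55% in size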; also: potency is read from the fitted curve at half-maximal effect
# [2] = molecular target: Aryl hydrocarbon receptor (Homo sapiens) (UniProt P35869); assay: qHTS assay to identify small molecule that activate the aryl hydrocarbon receptor (AhR) signaling pathway (AID 743085); also: nearly all actives have a fitted effect of over 15% in size; also: potency is read from the fitted curve at half-maximal effect;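 as to activation: HG2L7.5c1 human HepG2 liver cells with stably integrated DRE-driven firefly reporter; series mostly up to about 70 µM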
# In short: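 AhR agonist activity is inferred from enhanced light output of a DRE-controlled firefly luciferase reporter in HepG2 cells, measured with ONE-Glo following 24 h treatment at 37C.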
# [3] = qHTS assay to identify small molecule that activate the aryl hydrocarbon receptor (AhR) signaling pathway - cell viability counter screen (AID 743086); also: nearly all actives have a fitted effect of over 45% in size; also: potency is read from the fitted curve at half-maximal effect
# In short: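 HepG2-AhR-luc (HG2L7.5c1) cells, 4000/well, treated 24 h at 37 C with compound; viability measured as CellTiter-Fluor fluorescence after 30 min in the same wells as the luciferase read.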
# [4] = molecular target: Peroxisome proliferator-activated receptor gamma (Homo sapiens) (UniProt P37231); assay: qHTS assay to identify small molecule agonists of the peroxisome proliferator-activated receptor gamma (PPARg) signaling pathway (AID 743094; active = well fitted activation curve with a large enough effect in the signal ratio in the repeat runs, not every such curve was filed as active; the % refers to the signal ratio; also: potency is read from the fitted curve at half-maximal effect)
# In short: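 Quantitative HTS agonist mode: stable HEK293H line with UAS-beta-lactamase reporter under PPARg control, 17 h compound exposure at 37C, fluorescence after 1 h FRET substrate loading at room temperature.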
# [5] = qHTS assay to identify small molecule antagonists of the peroxisome proliferator-activated receptor gamma (PPARg) signaling pathway - cell viability counter screen (AID 743194); also: nearly all actives have a fitted effect of over 55% in size; also: potency is read from the fitted curve at half-maximal effect
# In short: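 Cytotoxicity counter screen in PPARg-bla HEK293H cells, same wells as reporter assay. Compounds plus 50 nM rosiglitazone (final) for 17 h at 37 C, then viability read by CellTiter-Glo luminescence.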
# [6] = qHTS assay for small molecule agonists of the antioxidant response element (ARE) signaling pathway - cell viability counter screen (AID 743203; calls by dose curve; also: nearly all actives have a fitted effect of over 55% in size; also: potency is read from the fitted curve at half-maximal effect)
# In short: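 Seeded at 2,000 cells/well, ARE-bla HepG2 cells were incubated 5 hrs before compound addition. After 16 hrs of treatment at 37C with 5% CO2, CellTiter-Glo reagent was added and luminescence read 30 min later.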
# [7] = qHTS assay for small molecule activators of the heat shock response signaling pathway - cell viability counter screen (AID 743209); also: nearly all actives have a fitted effect of over 50% in size; also: potency is read from the fitted curve at half-maximal effect
# In short: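 First, HSE-bla HeLa cells were seeded at 1500 cells/well and kept overnight at 37 C. Next, compounds were pinned in and incubated 5 h. After the FRET substrate step, CellTiter-Glo was added and luminescence read 30 min later.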
# [8] = qHTS assay for small molecule agonists of the antioxidant response element (ARE) signaling pathway (AID 743202; active = well fitted activation curve with a large enough effect in the signal ratio in the repeat runs, not every such curve was filed as active; the % refers to the signal ratio; also: potency is read from the fitted curve at half-maximal effect)
# In short: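 Agonist mode reporter screen: HepG2 cells with ARE-controlled beta-lactamase are incubated with test compounds for 16 h at 37 C, and beta-lactamase activity is measured as fluorescence of cleaved B/G FRET substrate.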
# [9] = molecular target: Peroxisome proliferator-activated receptor gamma (Homo sapiens) (UniProt P37231); assay: qHTS assay to identify small molecule antagonists of the peroxisome proliferator-activated receptor gamma (PPARg) signaling pathway (AID 743191; calls by dose curve; also: nearly all actives have a fitted effect of over 30% in size; also: potency is read from the fitted curve at half-maximal effect)
# In short: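 GeneBLAzer PPARg UAS-bla HEK293H cells, 5 h post-plating, exposed to compounds 17 h at 37C. LiveBLAzer B/G FRET substrate added for 1 h at room temperature; beta-lactamase reporter read by fluorescence intensity.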
# [10] = qHTS assay for small molecule activators of the heat shock response signaling pathway (AID 743210; active = well fitted activation curve with a large enough effect in the signal ratio in the repeat runs, with a control signal flat, not every such curve was filed as active; the % refers to the signal ratio;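 also: HeLa cells with beta-lactamase reporter driven by heat shock elements; series mostly up to about 63 µM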)
# In short: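 Quantitative high-throughput format using an engineered HeLa line in which heat shock response elements drive beta-lactamase; after 5 h with compound, cells received a B/G FRET substrate and fluorescence was read.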
# Sequence of Peroxisome proliferator-activated receptor gamma (Homo sapiens) (P37231 whole entry, looked up): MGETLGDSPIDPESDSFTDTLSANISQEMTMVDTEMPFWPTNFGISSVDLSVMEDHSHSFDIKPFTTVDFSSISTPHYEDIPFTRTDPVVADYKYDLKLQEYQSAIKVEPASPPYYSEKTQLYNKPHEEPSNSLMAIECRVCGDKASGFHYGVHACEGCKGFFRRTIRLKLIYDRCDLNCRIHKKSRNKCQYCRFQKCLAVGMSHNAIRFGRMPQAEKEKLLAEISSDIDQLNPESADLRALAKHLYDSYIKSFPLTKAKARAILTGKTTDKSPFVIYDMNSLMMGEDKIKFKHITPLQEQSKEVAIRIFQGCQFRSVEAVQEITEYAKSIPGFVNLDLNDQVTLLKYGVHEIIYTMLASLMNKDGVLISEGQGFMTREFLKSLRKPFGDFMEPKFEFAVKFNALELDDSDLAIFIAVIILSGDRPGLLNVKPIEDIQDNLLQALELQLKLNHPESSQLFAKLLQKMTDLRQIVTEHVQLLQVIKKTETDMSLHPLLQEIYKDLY
# Sequence of Aryl hydrocarbon receptor (Homo sapiens) (P35869 whole entry, looked up): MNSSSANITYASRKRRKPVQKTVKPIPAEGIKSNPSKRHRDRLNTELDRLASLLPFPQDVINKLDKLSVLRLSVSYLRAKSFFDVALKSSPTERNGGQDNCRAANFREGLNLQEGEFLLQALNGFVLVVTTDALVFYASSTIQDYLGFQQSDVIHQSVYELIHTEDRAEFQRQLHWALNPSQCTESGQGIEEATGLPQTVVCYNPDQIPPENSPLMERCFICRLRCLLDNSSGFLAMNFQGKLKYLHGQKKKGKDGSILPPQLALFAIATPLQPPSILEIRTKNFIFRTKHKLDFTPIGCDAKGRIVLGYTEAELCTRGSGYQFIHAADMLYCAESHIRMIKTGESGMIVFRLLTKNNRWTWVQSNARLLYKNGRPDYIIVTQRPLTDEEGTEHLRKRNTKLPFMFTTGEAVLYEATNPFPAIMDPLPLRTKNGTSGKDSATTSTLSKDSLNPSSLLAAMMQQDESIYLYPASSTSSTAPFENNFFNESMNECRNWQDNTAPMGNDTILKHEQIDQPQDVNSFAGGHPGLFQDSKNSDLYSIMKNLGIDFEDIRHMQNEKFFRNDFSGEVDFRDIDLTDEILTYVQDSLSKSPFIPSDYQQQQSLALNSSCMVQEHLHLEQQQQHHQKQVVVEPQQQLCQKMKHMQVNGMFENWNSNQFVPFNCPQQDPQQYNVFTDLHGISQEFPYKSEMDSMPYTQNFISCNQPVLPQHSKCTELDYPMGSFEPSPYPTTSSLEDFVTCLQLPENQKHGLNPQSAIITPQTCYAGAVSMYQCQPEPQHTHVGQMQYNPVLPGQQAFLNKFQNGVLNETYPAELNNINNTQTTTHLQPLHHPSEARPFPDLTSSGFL
SMILES,Potency [1],Potency [2],Potency [3],Potency [4],Potency [5],Potency [6],Potency [7],Potency [8],Potency [9],outcome [10],activation [8]
Cc1cc(=O)oc2cc(O)ccc12,inactive,inactive,inactive,49 µM (active),inactive,inactive,inactive,–,–,–,–
Oc1ccccc1,inactive,inactive,inactive,–,inactive,inactive,inactive,inactive,–,–,–
CC(C)C(=O)Nc1ccc([N+](=O)[O-])c(C(F)(F)F)c1,inactive,inactive,inactive,inactive,inactive,inactive,inactive,19.3 µM (active) and 23.7 µM (active),inactive,inactive,–
Cc1ncc([N+](=O)[O-])n1C,inactive,inactive,inactive,–,inactive,inactive,inactive,inactive,–,inactive,–
C1CCC(C(CC2CCCCN2)C2CCCCC2)CC1 (stereo not given),18.8 µM (active),inactive,18.8 µM (active),–,33.5 µM (active),29.8 µM (active),33.5 µM (active),–,inactive,–,–
CN(C)C(=S)SC(=S)N(C)C,3.35 µM (active) and 994 nM (active) and 486 nM (active),inactive,1.57 µM (active) and 1.09 µM (active),–,inactive,–,–,–,inactive,–,–
Nc1ccc(S(N)(=O)=O)cc1,inactive,inactive,inactive,–,inactive,inactive,inactive,inactive,–,inactive,–
CCCC[P+](CCCC)(CCCC)CCCC,inactive,inactive,inactive,–,inactive,inactive,inactive,inactive,–,inactive,–
CC(=O)C(=O)O,inactive,inactive,inactive,inactive,inactive,inactive,inactive,inactive,inactive,inactive,–
O=C1c2c(O)cccc2Cc2cccc(O)c21,inactive,inactive,inactive,inactive,inactive,inactive,inactive,–,–,inactive,–
CNNCc1ccc(C(=O)NC(C)C)cc1,inactive,inactive,inactive,–,inactive,inactive,inactive,inactive,–,inactive,–
CS(=O)(=O)OCCCCOS(C)(=O)=O,inactive,inactive,inactive,inactive,inactive,inactive,inactive,inactive,inactive,inactive,–
Cc1cn([C@H]2C=C[C@@H](CO)O2)c(=O)[nH]c1=O,inactive,inactive,inactive,inactive,inactive,inactive,inactive,inactive,inactive,inactive,–
CCN(CC)C(=O)c1cccc(C)c1,inactive,inactive and 60.5 µM (active),inactive,inactive,inactive,inactive,inactive,inactive,–,inactive,–
COc1ccc(CN(CCN(C)C)c2ccccn2)cc1,inactive,inactive,inactive,–,inactive,inactive,inactive,inactive,–,inactive,–
C=CCc1ccc(O)c(OC)c1,inactive,inactive,inactive,inactive,inactive,inactive,inactive,inactive,–,inactive,–
CCOC(N)=O,inactive,–,inactive,–,inactive,inactive,inactive,inactive,–,inactive,–
Nc1ccc([N+](=O)[O-])cc1O,24.3 µM (active),13.7 µM (active),38.6 µM (active),–,–,inactive,inactive,–,–,inactive,–
Nc1ccc(O)c([N+](=O)[O-])c1,–,43.3 µM (active),–,inactive,–,–,–,–,–,inactive,–
Nc1ccc2c(c1)CN1C(=O)c3ccccc3C1=N2,–,–,–,–,inactive,inactive,inactive,–,–,inactive,–
O=C1OC2(c3ccccc31)c1cc(Br)c(O)c(Br)c1Oc1c2cc(Br)c(O)c1Br,9.44 µM (active) and 2.2 µM (active) and 4.45 µM (active),inactive,10.6 µM (active) and 2.77 µM (active) and 6.28 µM (active),–,inactive,inactive,inactive,–,–,–,–
COc1ccc(C(Cl)=C(c2ccc(OC)cc2)c2ccc(OC)cc2)cc1,inactive,inactive,inactive,–,inactive,inactive,inactive,–,–,inactive,–
C/C=C/C=C/C(=O)O,inactive,inactive,inactive,–,inactive,inactive,inactive,–,–,inactive,7.69% [at 8.36 µM] (inactive)

SMILES,Potency [1],Potency [2],Potency [3],Potency [4],Potency [5],Potency [6],Potency [7],Potency [8],Potency [9],outcome [10],activation [8]
CN(C)CCOC(c1ccccc1)c1ccccc1,inactive,–,inactive,–,inactive,inactive,inactive,inactive,–,inactive,–
CN1[C@@H]2CC(OC(=O)[C@H](CO)c3ccccc3)C[C@H]1[C@@H]1O[C@@H]12 (stereo not given in full),inactive,–,inactive,inactive,inactive,inactive,inactive,inactive,inactive,–,–
NC(=O)n1c(O)c(C(=O)c2cccs2)c2cc(Cl)ccc21,inactive,23.7 µM (active),inactive,–,–,–,–,–,–,inactive,–
O=C1NS(=O)(=O)c2ccccc21,inactive,–,inactive,–,inactive,inactive,inactive,inactive,–,–,–
COc1ccc2cc(S(=O)(=O)N[C@H](CC(=O)N[C@H](Cc3ccc(CN4[C@H](C)CCC[C@@H]4C)cc3)C(=O)N(C)C(C)C)c3ccc4c(c3)OCO4)ccc2c1,46 µM (active),inactive,23 µM (active),–,46.3 µM (active),18.3 µM (active),inactive,–,–,inactive,–
CN[C@H]1CC[C@@H](c2ccc(Cl)c(Cl)c2)c2ccccc21,–,inactive,inactive,–,–,18.8 µM (active),–,–,–,–,–
CC(=O)CC(c1ccccc1)c1c(O)c2ccccc2oc1=O (stereo not given),–,–,inactive,–,inactive,inactive,inactive,inactive,–,–,–
COc1ccc(OC(F)(F)F)cc1CN[C@H]1CCCN[C@H]1c1ccccc1,inactive,inactive,54.5 µM (active),–,inactive,27.3 µM (active),inactive,–,–,inactive,–
C1=CC2C3C=CC(C3)C2C1 (stereo not given),inactive,–,inactive,–,–,inactive,inactive,–,–,inactive,–
CN(C)C(=O)Nc1ccc(Cl)c(Cl)c1,inactive,–,inactive,inactive,inactive,inactive,inactive,inactive,inactive,inactive,–
CCCCCCCCCCCC[N+](C)(C)Cc1ccccc1,inactive and 67.3 µM (active),inactive,59.2 µM (active),–,17 µM (active) and 15 µM (active) and 26.6 µM (active),26.8 µM (active) and 29.7 µM (active),34 µM (active) and 18.9 µM (active) and 16.8 µM (active),–,–,–,–
CCCCCCc1ccc(O)cc1O,–,inactive,inactive,inactive,inactive,inactive,inactive,24.4 µM (active) and 26.6 µM (active),11.9 µM (active),inactive,–
CC/C(=C(\c1ccccc1)c1ccc(OCCN(C)C)cc1)c1ccccc1,27.3 µM (active) [middle of 5 runs],inactive,inactive and 61.6 µM (active),–,–,19.5 µM (active) and 27.3 µM (active) and 26.6 µM (active),inactive and 35 µM (active) and 43.6 µM (active),–,–,inactive,–
Cn1c(=O)c2c(ncn2C)n(C)c1=O,inactive and 55.1 µM (active),inactive,inactive and 69.4 µM (active),–,inactive,inactive,inactive,inactive,–,inactive,–
CC(=O)Nc1c(I)c(NC(C)=O)c(I)c(C(=O)O)c1I,–,–,inactive,–,inactive,inactive,inactive,inactive,–,–,–
CN1CCc2cccc3c2[C@H]1Cc1ccc(O)c(O)c1-3,29.8 µM (active) and 24.6 µM (active) and 20.4 µM (active),–,inactive and 61.8 µM (active),inactive,44.1 µM (active) and 3.65 µM (active),49.1 µM (active) and 5.74 µM (active),inactive,–,6.49 µM (active),–,–
COc1cccc(O)c1O,–,31.8 µM (active),–,–,inactive,inactive,–,–,–,–,–
CCc1nc(N)nc(N)c1-c1ccc(Cl)cc1,inactive,inactive,inactive,–,inactive,5.31 µM (active),inactive,–,–,inactive,–
Cc1ccc(S(=O)(=O)O)cc1,inactive,–,inactive,–,inactive,inactive,inactive,inactive,–,–,–
CCCCC(CC)C(=O)O (stereo not given),inactive,–,inactive,inactive,inactive,inactive,inactive,inactive,inactive,inactive,–
CC(C)c1c(C(=O)Nc2ccccc2)c(-c2ccccc2)c(-c2ccc(F)cc2)n1CC[C@@H](O)C[C@@H](O)CC(=O)O,inactive,–,inactive,–,inactive,inactive,inactive,13.2 µM (active),–,inactive,–
O=C(Nc1ncc([N+](=O)[O-])s1)c1cccs1,–,2.98 µM (active),inactive,–,–,–,–,–,–,inactive,–
